Screens (PubChem)
Compounds with a hit are over-represented: about 1.3% of the library has one in this group of screens.
SRC1 inh: human NCOA1 inhibition; Q15788; HEK293 GAL4-SRC1 luciferase reporter, luminescence; inhibition, % at 3.6 µM; 360,000 compounds, 0.12% hits; AID 588354;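 active means inhibition above the campaign mean plus 3 SD, with each screening campaign given its own cutoff, cut at about 60% in these data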;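 further: 0% = DMSO treated cells and 100% = gossypol at 36 µM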
Target sequence (Q15788 whole entry, looked up, the tested form may be a part): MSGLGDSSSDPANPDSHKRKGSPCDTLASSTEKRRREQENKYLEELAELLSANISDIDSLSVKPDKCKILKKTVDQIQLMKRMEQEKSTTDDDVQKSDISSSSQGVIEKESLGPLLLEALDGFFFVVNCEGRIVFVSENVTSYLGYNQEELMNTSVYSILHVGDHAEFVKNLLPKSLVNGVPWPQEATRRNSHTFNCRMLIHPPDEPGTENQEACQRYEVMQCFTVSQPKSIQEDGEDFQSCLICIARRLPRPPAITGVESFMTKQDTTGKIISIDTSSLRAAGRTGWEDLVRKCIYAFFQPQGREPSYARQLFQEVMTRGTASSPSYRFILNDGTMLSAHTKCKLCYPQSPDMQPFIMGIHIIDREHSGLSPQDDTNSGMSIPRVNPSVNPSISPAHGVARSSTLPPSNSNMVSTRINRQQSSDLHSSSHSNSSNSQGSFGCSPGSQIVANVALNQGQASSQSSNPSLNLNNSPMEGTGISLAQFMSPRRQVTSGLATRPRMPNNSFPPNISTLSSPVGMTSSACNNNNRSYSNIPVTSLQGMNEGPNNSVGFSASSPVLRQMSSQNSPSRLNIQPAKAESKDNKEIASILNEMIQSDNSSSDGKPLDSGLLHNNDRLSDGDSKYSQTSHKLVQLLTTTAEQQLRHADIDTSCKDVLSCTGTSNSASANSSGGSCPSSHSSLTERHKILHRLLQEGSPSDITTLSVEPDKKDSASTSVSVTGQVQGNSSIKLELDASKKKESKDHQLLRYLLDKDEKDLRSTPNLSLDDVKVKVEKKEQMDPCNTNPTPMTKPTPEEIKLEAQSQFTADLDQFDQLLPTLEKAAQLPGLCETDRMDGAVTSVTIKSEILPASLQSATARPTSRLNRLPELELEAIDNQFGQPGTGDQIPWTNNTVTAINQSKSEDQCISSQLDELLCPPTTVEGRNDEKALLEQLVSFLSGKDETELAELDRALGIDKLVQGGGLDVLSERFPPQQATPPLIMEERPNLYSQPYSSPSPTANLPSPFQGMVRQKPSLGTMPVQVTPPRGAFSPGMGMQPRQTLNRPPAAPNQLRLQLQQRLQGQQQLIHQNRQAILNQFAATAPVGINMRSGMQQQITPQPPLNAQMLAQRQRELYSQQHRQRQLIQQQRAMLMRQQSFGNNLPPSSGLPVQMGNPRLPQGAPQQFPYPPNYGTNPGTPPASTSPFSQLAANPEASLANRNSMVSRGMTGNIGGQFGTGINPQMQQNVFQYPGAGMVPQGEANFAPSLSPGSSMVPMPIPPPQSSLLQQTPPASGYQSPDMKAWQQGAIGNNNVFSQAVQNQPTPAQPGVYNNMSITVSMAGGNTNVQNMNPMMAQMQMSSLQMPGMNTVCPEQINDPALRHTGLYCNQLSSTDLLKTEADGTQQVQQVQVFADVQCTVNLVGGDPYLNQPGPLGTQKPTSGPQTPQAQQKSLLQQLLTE
NR5A2 inv ag: NR5A2 inverse agonism in reporter assay. O00482. HEK293T StAR-luciferase reporter, LRH-1 transfected, 24 h. AID 602396. 360,000 compounds, 0.13% hits. inhibition, % at 3.6 µM;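 active means inhibition above the mean inhibition of all tested compounds plus 3 SD, cut at about 73% in these data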;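 further: 0% = DMSO wells and 100% = reporter-only cells lacking LRH-1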
SRC2 inh: inhibits human steroid receptor coactivator 2; HEK293 GAL4-SRC2 luciferase reporter, luminescence; inhibition, % at 9 µM; 370,000 compounds, 0.17% hits; AID 651957;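 active means inhibition above the mean inhibition of all tested compounds plus 3 SD, set per campaign, cut at about 52% in these data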;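 further: 0% = DMSO treated cells and 100% = cells given Gossypol at 36 µM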
NR2F2 inh: NR2F2 (human) inhibition, primary screen. HEK293T NGFI-A luciferase reporter, luminescence. inhibition, % at 8.6 µM. P24468. 370,000 compounds, 0.7% hits;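 active means inhibition above a per-plate cutoff, mean inhibition of test wells between control levels plus 3 SD, cut at about 38% in these data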;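 further: cells cotransfected with COUP-TFII expression vector driving the NGFI-A reporter; 0% = median of COUP-TF2 test wells and 100% = reporter-only cells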
NCOA3 inh: inhibits human SRC3 coactivator; Q9Y6Q9; HEK293 GAL4-SRC3 luciferase reporter, luminescence; inhibition, % at 3.6 µM; 360,000 compounds, 0.17% hits;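 active means inhibition above a per-campaign cutoff, the mean of all compounds plus 3 SD, cut at about 60% in these data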;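 further: 0% = DMSO-treated cells and 100% = gossypol-treated cells at 36 µM; higher means less SRC3-driven luciferase light from the GAL4 reporter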
Gli-Sufu block: Gli-Sufu pathway antagonism. 340,000 compounds, 0.74% hits. inhibition, % at 5 µM. Sufu-KO-LIGHT fibroblasts, Gli luciferase reporter luminescence;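 active means inhibition above about 55%, limit read from the data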;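 further: 0% = DMSO-treated cells and 100% = wells with medium but no cells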
Gli antag conf: Gli-SUFU antagonism confirmation, single concentration; shares compounds with Gli-Sufu block; inhibition, % at 5 µM; 2,500 compounds, 40% hits; Sufu-KO-LIGHT cells, Gli luciferase reporter, luminescence;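 active means mean inhibition at 5 µM reaching about 45%, limit read from the data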;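 further: plate controls were DMSO-treated cells for no effect and wells lacking cells for full effect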
SufuKO cytotox: cytotoxicity counter-screen for Gli-SUFU antagonists. shares compounds with Gli-Sufu block. Sufu-KO-LIGHT cells cytotoxicity, ATP luminescence. cytotoxicity, % at 5 µM. 2,500 compounds, 32% hits. AID 651994;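 active means mean cytotoxicity at 5 µM above about 25%, limit read from the data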;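 further: cells exposed to compound overnight for roughly 16 to 18 hours; plate controls were DMSO wells with cells for no effect and medium without cells for full effect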
Wnt3a counter: inhibits Wnt3a reporter, counter-screen for Gli-SUFU antagonists; shares compounds with Gli-Sufu block; Wnt-LIGHT cells, Wnt3a-driven luciferase reporter, luminescence; inhibition, % at 6.25 µM; 2,500 compounds, 20% hits;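 active means mean inhibition above about 25%, limit read from the data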
* hit, by the source's call; x = no result given.

SMILES	SRC1 inh	NR5A2 inv ag	SRC2 inh	NR2F2 inh	NCOA3 inh	Gli-Sufu block	Gli antag conf	SufuKO cytotox	Wnt3a counter
CCOc1ccc(-c2nc(CSCC(=O)NC3CC3)c(C)o2)cc1	-75	9	x	x	2	90*	93*	13	-2
CCOc1ccccc1NC(=O)C(NCC1CCCCC1)c1ccccc1 (stereo not drawn)	1	7	15	11	17	34	x	x	x
COc1ccc(-c2c(-c3ccc(O)cc3O)n[nH]c2C(F)(F)F)cc1	15	19	-4	16	-13	4	x	x	x
CC(Oc1ccccc1)C(=O)Nc1ccc(C(N)=O)cc1 (stereo not drawn)	1	9	8	-6	14	52	19	4	-10
Cc1ccc2nc(C(C)(C)C)c(Cc3ccsc3)n2c1	-14	13	-4	-6	13	x	x	x	x
CCCCCCCN1C2=NCCCN2c2ccccc21	12	22	19	-1	34	59*	41	4	16
COc1ccc(C(=O)CC(=O)c2ccc(C(C)(C)C)cc2)cc1	-8	-18	-13	18	-13	24	x	x	x
COc1cccc(C(=O)Nn2c(-c3cccs3)nc3ccccc3c2=O)c1OC	-11	6	9	6	4	-3	x	x	x
NC(=S)n1[nH]c(-c2ccc([N+](=O)[O-])cc2)c(N=Nc2cccc(Cl)c2)c1=O	-3	11	-4	22	0	62*	x	x	x
COC(=O)[C@@H](N[C@H](/C=C/c1ccccc1)[C@@H](O)Cc1ccccc1)C(C)C	x	x	-6	-11	x	x	x	x	x
CCC1=Nc2cc(C(=O)NCc3ccco3)ccc2Sc2ccc(Cl)cc21	1	22	18	9	-20	52	56*	52*	-20
CCN(C(=O)COC(=O)/C=C/c1cnc2ccccc2n1)C1CCS(=O)(=O)C1 (stereo not drawn)	6	-4	11	-13	5	56*	18	-3	-14
COC(=O)C1=C(C)N(C)C(=NCc2cc(OC)c(OC)c(OC)c2)NC1c1cccc(F)c1 (stereo not drawn)	x	x	-21	2	x	x	x	x	x
COC(=O)[C@@]12CCCCN1[C@H](c1ccc(-c3ccccc3)cc1)[C@@H]1C(=O)N(C)C(=O)[C@@H]12	-2	-9	17	-8	-32	83*	26	1	25*
O=c1c2ccccc2nc(/C=C/c2ccc([N+](=O)[O-])cc2)n1CCCO	-3	27	-4	1	-1	15	x	x	x
Cc1cccc(C)c1NC(=O)C1CCCN1S(=O)(=O)c1ccc(-c2ccc(=O)[nH]n2)s1 (stereo not drawn)	1	-29	-3	14	18	51	13	5	35*
CCCCCCCCN1C(=O)[C@@H](CC(=O)N2CCC(c3ccccc3)CC2)C[C@@]2(C(=O)OC)C1=C[C@H](C(C)(C)C)O[C@@H]2C	x	x	-2	-1	x	x	x	x	x
Nc1ccc(C(=O)Nc2cccc3ncccc23)cc1	-4	-6	4	-17	-18	-7	x	x	x
CCOC(=O)N1CCN(C(=O)C[C@H]2C[C@@]3(C(=O)OC)C(=C[C@H](C(C)(C)C)O[C@@H]3C)N(CCC3=CCCCC3)C2=O)CC1	x	x	1	7	x	x	x	x	x
O=C(Nc1nnc([C@@H]2C[C@H](O)[C@@H](CO)O2)s1)Nc1cccc(Cl)c1Cl	-29	-20	-25	-10	-39	x	x	x	x
Cc1cc(NC(=O)CSc2nc(Cc3ccc(O)cc3)c(C)[nH]2)no1	3	11	-1	-13	19	53	15	6	-18
COc1ccc(NS(=O)(=O)c2ccc3c(c2)N(C(C)=O)CC(C)S3)c(OC)c1 (stereo not drawn)	-8	2	5	2	17	54	16	7	9
O=C(Nc1nnc(SCc2ccccc2F)s1)C1=COCCO1	-91	-96	-86	-11	-62	-25	x	x	x
COc1ccc(/C=C2/SC(=S)N(CCCC(=O)Nc3cccc(O)c3)C2=O)cc1	-5	24	29	14	1	62*	58*	0	-21
CC(=O)Nc1ccc(N2C(=O)CSC2c2c(F)cccc2Cl)cc1 (stereo not drawn)	7	-3	-26	-5	10	52	9	13	-15
COc1cccc(NC(=S)N2CCC(Cc3ccccc3)CC2)c1	-6	-19	-9	-17	-6	51	30	21	-46
